Results from PubChem BioAssay (Tox21).
Inconclusive results are not listed. Calls of active or inactive are those of the source. Unless noted, the call rests on the fitted dose curve; in most records, active means well fitted curve in the direction sought with a large enough effect in the repeat runs; inconclusive means weak or mixed curves; inactive means no such curve, though single readings can be large; an effect the other way counts as inactive or inconclusive.

Assays:
[1] = qHTS assay to identify small molecule antagonists of the thyroid receptor (TR) signaling pathway (AID 743065); further: nearly all actives have a fitted effect of over 55% in size
How it was run: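 GH3.TRE-Luc rat pituitary cells carrying two TR response elements driving luciferase were plated for 4 h, given compound plus 1 nM T3 (final), and incubated 23.5 h at 37 C. ONE-Glo luminescence measured reporter inhibition; CellTiter-Fluor fluorescence tracked cytotoxicity.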

[2] = system: thyroid hormone receptor (rat, GH3 cells); assay: qHTS assay to identify small molecule agonists of the thyroid receptor (TR) signaling pathway (AID 743066; calls by dose curve)
[3] = qHTS assay to identify small molecule antagonists of the estrogen receptor alpha (ER-alpha) signaling pathway - cell viability counter screen (AID 743074; calls by dose curve;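 further: HEK293 cells carrying ER-alpha-UAS-bla reporter stimulated with 17beta-estradiol; nearly all actives have a fitted effect of over 45% in size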)
[4] = molecular target: Estrogen receptor (Homo sapiens) (UniProt P03372); assay: qHTS assay to identify small molecule agonists of the estrogen receptor alpha (ER-alpha) signaling pathway (AID 743075; calls by dose curve;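 further: HEK293 GripTite cells with ER-alpha and UAS-driven beta-lactamase reporter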)
Estrogen receptor (Homo sapiens), sequence (P03372 whole entry, looked up): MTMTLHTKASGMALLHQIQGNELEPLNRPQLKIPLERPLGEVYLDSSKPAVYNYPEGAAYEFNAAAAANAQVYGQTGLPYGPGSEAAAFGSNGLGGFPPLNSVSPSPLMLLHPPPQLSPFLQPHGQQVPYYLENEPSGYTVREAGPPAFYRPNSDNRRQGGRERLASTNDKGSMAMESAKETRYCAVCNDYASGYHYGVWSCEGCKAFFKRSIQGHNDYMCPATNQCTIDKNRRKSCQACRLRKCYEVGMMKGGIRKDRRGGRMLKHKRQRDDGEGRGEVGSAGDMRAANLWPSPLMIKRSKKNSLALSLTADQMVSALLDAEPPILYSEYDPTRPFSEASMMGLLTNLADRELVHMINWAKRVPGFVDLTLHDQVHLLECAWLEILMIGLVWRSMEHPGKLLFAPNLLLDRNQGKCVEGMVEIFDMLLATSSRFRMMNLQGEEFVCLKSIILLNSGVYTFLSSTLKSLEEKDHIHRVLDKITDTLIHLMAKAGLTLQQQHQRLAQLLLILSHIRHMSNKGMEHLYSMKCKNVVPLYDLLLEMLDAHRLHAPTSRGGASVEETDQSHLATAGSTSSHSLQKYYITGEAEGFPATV

[5] = molecular target: Estrogen receptor (Homo sapiens) (UniProt P03372); assay: qHTS assay to identify small molecule agonists of the estrogen receptor alpha (ER-alpha) signaling pathway using the BG1 cell line (AID 743079); conditions: BG1Luc4E2 cells, ERE-luciferase agonist, 22 h; activation: at 70.3 µM (top of the series); further: nearly all actives have a fitted effect of over 20% in size
[6] = qHTS assay to identify small molecule antagonists of the estrogen receptor alpha (ER-alpha) signaling pathway using the BG1 cell line (AID 743080; calls by dose curve;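 further: BG1 cells stimulated with 17beta-estradiol alongside compound; nearly all actives have a fitted effect of over 25% in size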)
How it was run: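 After 5 days in phenol-red-free 10% charcoal-stripped FBS medium, BG1-Luc-4E2 cells were seeded, left 24 h at 37 C, co-treated with compounds and 17beta-estradiol for 21.5 h, then assayed for viability and luciferase.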

[7] = qHTS assay to identify small molecule antagonists of the estrogen receptor alpha (ER-alpha) signaling pathway using the BG1 cell line - cell viability counter screen (AID 743081);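 further: compound given together with 17beta-estradiol as the ER stimulus; nearly all actives have a fitted effect of over 45% in size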
Aromatase (Homo sapiens) = Aromatase (Homo sapiens) (UniProt P11511); assay: qHTS assay to identify aromatase inhibitors (AID 743083); further: nearly all actives have a fitted effect of over 55% in size
Aromatase (Homo sapiens), sequence (P11511 whole entry, looked up): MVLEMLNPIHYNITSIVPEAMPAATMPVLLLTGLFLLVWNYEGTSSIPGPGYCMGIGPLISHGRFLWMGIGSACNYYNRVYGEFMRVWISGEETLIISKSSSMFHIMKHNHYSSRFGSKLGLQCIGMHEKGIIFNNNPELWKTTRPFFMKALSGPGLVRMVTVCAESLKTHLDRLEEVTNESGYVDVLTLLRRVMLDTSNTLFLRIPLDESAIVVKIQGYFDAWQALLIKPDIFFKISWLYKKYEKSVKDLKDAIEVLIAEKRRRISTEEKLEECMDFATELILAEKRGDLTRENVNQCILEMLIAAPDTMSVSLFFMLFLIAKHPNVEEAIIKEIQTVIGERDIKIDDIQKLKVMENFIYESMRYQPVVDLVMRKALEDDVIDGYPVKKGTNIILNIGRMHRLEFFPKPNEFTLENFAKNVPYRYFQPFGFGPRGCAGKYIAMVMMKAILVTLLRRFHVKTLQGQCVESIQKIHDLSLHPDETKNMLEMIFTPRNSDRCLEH

[8] = qHTS assay to identify aromatase inhibitors - cell viability counter screen (AID 743084);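 further: cells stimulated with testosterone during compound exposure; nearly all actives have a fitted effect of over 55% in size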
[9] = molecular target: Aryl hydrocarbon receptor (Homo sapiens) (UniProt P35869); assay: qHTS assay to identify small molecule that activate the aryl hydrocarbon receptor (AhR) signaling pathway (AID 743085);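 further: HG2L7.5c1 human HepG2 liver cells with stably integrated DRE-driven firefly reporter; nearly all actives have a fitted effect of over 15% in size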
Aryl hydrocarbon receptor (Homo sapiens), sequence (P35869 whole entry, looked up): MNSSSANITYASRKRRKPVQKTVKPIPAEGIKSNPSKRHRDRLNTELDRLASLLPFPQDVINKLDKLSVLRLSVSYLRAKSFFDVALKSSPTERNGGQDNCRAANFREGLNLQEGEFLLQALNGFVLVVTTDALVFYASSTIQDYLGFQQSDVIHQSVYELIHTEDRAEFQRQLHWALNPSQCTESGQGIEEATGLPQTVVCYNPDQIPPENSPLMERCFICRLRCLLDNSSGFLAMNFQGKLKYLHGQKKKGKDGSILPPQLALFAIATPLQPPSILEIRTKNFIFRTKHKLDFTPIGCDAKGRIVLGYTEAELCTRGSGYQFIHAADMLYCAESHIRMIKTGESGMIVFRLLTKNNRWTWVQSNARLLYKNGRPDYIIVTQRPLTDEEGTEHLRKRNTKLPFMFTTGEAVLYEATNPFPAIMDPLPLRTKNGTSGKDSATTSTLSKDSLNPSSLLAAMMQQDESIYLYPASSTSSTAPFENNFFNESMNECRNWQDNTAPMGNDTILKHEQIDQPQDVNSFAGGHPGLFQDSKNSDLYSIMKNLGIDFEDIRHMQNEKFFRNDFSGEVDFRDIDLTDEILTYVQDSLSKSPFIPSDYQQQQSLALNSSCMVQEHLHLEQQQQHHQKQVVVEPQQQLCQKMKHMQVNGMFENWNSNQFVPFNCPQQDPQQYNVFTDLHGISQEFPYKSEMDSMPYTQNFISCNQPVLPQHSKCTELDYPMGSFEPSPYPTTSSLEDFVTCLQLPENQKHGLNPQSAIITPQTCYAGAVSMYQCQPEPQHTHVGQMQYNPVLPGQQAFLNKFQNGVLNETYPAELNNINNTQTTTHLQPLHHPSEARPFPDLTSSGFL
How it was run: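 Cell line HG2L7.5c1 (human hepatoma, 20× DRE-luc). Plated, 5 h 37C, compound/DMSO added, 24 h 37C. CellTiter-Fluor 30 min 37C → fluorescence; then ONE-Glo 30 min RT → luminescence.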

[10] = qHTS assay to identify small molecule that activate the aryl hydrocarbon receptor (AhR) signaling pathway - cell viability counter screen (AID 743086);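 further: HepG2 liver cells carrying the AhR DRE luciferase reporter; nearly all actives have a fitted effect of over 45% in size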
How it was run: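 HepG2-AhR-luc (HG2L7.5c1) cells, 4000/well, were preincubated 5 h at 37C, exposed to compound in qHTS format for 24 hr at 37C, then given CellTiter-Fluor for 30 min; viability was read as fluorescence in the reporter wells.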

[11] = molecular target: Peroxisome proliferator-activated receptor gamma (Homo sapiens) (UniProt P37231); assay: qHTS assay to identify small molecule agonists of the peroxisome proliferator-activated receptor gamma (PPARg) signaling pathway (AID 743094; active means well fitted activation curve with a large enough effect in the signal ratio in the repeat runs, not every such curve was filed as active; the % refers to the signal ratio)
Peroxisome proliferator-activated receptor gamma (Homo sapiens), sequence (P37231 whole entry, looked up): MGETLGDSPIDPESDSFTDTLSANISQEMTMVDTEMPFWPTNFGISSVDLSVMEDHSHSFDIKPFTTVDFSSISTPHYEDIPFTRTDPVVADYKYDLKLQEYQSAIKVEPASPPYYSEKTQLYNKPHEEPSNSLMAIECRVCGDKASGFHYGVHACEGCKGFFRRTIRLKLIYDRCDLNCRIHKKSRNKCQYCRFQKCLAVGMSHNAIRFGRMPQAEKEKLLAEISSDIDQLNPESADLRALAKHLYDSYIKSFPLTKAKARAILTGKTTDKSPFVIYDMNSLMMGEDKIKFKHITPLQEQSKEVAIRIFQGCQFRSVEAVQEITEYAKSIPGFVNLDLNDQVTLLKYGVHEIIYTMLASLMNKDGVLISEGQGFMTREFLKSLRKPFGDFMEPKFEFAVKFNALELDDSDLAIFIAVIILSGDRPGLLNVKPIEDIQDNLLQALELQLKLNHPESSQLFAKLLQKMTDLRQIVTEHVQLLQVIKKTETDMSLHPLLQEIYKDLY
How it was run: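 GeneBLAzer PPARg UAS-bla HEK293H cells carrying a stably integrated beta-lactamase reporter were pre-incubated 5 h at 37C, then exposed to compounds in DMSO for 17 h at 37C; LiveBLAzer B/G FRET substrate was added for 1 h at room temperature and fluorescence read.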

[12] = qHTS assay to identify small molecule phospholipidosis (PLD) inducers (AID 1259344; active means well fitted curve in the direction sought with a large enough effect; an effect the other way counts as inactive or inconclusive)
How it was run: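 HepG2 cells grown on collagen I take up LipidTOX Red while exposed to compound for 24 h; after fixation they are imaged at 20x and pit metrics are extracted.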

[13] = molecular target: Nuclear receptor subfamily 1 group I member 2 (Homo sapiens) (UniProt O75469); assay: CYP3A4 induction through human pregnane X receptor (PXR) by small molecules, qHTS assay (AID 1346984); further: nearly all actives have a fitted effect of over 40% in size
How it was run: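 DPX-2 cells (HepG2 co-transfected with PXR and CYP3A4 promoter-luciferase) treated with compounds 24 h at 37C; luciferin-IPA CYP3A4 substrate 3uM final added for 3 h, then One-Glo; luminescence read. qHTS format.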

[14] = molecular target: Nuclear receptor subfamily 1 group I member 2 (Homo sapiens) (UniProt O75469); assay: Human pregnane X receptor (PXR) activation by small molecules, qHTS assay (AID 1346985); further: nearly all actives have a fitted effect of over 40% in size
How it was run: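 DPX-2 cells (HepG2 co-transfected with a PXR response element and a CYP3A4-promoter luciferase construct) were seeded at 2,000 per well, rested 5 hr at 37C, then exposed to DMSO-dissolved compounds for 24 hr. Activation was read as luciferase luminescence.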

[15] = molecular target: Estrogen receptor (Homo sapiens) (UniProt P03372); assay: qHTS assay to identify small molecule antagonists of the estrogen receptor alpha (ER-alpha) signaling pathway (AID 743069; active means well fitted curve in the direction sought with a large enough effect in the signal ratio in the repeat runs, not every such curve was filed as active; the % refers to the signal ratio)
How it was run: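 Estradiol-stimulated ER-alpha-UAS-bla HEK293 cells, 18 hr compound exposure at 37C. LiveBLAzer B/G substrate, 2 hr RT, fluorescence read.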

[16] = qHTS assay to identify small molecule antagonists of the thyroid receptor (TR) signaling pathway - cell viability counter screen (AID 743064); further: nearly all actives have a fitted effect of over 50% in size
How it was run: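 Fluorescence from CellTiter-Fluor, added after 23.5 h exposure at 37 °C, reported viability of GH3.TRE-Luc cells co-treated with compound and 1 nM T3. Measured in the same wells as the luciferase TR readout.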

Measured: Potency

CC(=O)[C@@]1(O)CC[C@H]2[C@@H]3C=C(Cl)C4=CC(=O)[C@@H]5C[C@@H]5[C@]4(C)[C@H]3CC[C@@]21C
not listed: [15] | [16]
inactive: all other assays above

COC(F)(F)C(Cl)Cl
not listed: [1] | [2] | [16]
inactive: all other assays above

O=C(O)[C@H]1/C(=C/CO)O[C@@H]2CC(=O)N21
not listed: [9]
inactive: all other assays above

CC[C@H](C)[C@@H]1NC(=O)[C@H](Cc2ccc(O)cc2)NC(=O)[C@@H](N)CSSC[C@@H](C(=O)N2CCC[C@H]2C(=O)N[C@@H](CC(C)C)C(=O)NCC(N)=O)NC(=O)[C@H](CC(N)=O)NC(=O)[C@H](CCC(N)=O)NC1=O
not listed: [4] | [5] | [6] | [15] | [16]
inactive: all other assays above

O=C1NCCN1c1ncc([N+](=O)[O-])s1
not listed: [16]
inactive: all other assays above
